Experimental data as given in PubChem BioAssay AID1347069 (National Center for Advancing Translational Sciences (NCATS), 2019).
Screen size: about 44,000 compounds; fewer than 10 were called active. Calls come from the whole dose curve; as a rule, active = well fitted inhibition curve with a large enough effect; inconclusive = small, poorly fitted or top-dose-only effect; inactive = flat fitted curve, though single readings scatter. Not all results are given here.

target: Tumor susceptibility gene 101 protein (Homo sapiens) (UniProt Q99816); assay: qHTS Validation Assay for Inhibitors of HIV-1 Budding by Blocking the Interaction of PTAP/TSG101: Sytravon Library Screen; conditions: Fluorescence polarization, FITC-PTAP peptide/Tsg101, 20 min; series mostly up to 115 µM; activity change, negative = inhibition: at the top concentration; note: 0% is about no effect
Sequence (Q99816 whole entry, looked up): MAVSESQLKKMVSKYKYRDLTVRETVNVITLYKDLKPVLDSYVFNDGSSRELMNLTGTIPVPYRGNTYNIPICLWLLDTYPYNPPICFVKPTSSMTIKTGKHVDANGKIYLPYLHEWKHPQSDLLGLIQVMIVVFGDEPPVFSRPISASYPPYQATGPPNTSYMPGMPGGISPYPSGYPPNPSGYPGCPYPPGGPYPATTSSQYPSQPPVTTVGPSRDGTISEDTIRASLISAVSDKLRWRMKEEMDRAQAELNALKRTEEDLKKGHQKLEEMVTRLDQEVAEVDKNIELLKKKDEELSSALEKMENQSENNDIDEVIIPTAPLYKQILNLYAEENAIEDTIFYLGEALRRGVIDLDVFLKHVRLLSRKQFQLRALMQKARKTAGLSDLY
From the text: Stages of the HIV-1 replication cycle, specifically virus assembly and release, provide underexploited targets for the development of novel antiviral inhibitors. The late stages of HIV-1 replication are mediated by the Gag precursor protein, Pr55Gag. Expression of Pr55Gag is both necessary and sufficient for the production of virus-like particles from Gag-expressing cells. The Gag protein hijacks key host proteins involved in endocytic machinery of the host cell to promote endosomal processing and viral budding. The budding process requires a direct interaction between a […] (PTAP) motif in the p6 domain of Gag and the cellular endosomal sorting protein known as Tsg101. In this way, the Gag PTAP motif promotes the host cells to recruit viral particles to the plasma membrane where the new viral particles are released, effectively turning the host cells into viral factories. A fluorescence polarization assay has been developed to quantitatively measure the PTAP-Tsg101 interaction which can be used to screen for inhibitors of this interaction. This assay was run against the NCGC Sytravon Library collection. NIH Molecular Libraries Probe Production Network [MLPCN] NIH Chemical Genomics Center [NCGC] Grant: R03 MH087464-01A1 PI Name: Dr. Eric Freed, NCI
Two uL of the Tsg101 binding domain in buffer (10 mM HEPES pH 7.5; 0.15 M NaCl, 0.01% Tween 20; 3 mM EDTA;0.1 mM TCEP) was dispensed into Greiner black MB 1536-well plates (final concentration 10 uM). Then, 23 nL of compounds or DMSO were delivered to each well using a pin tool. Finally, 2 uL of a FITC-labeled peptide containing the PTAP motif (1) in the same buffer was dispensed (50 nM final concentration) and the binding was allowed to proceed for 20 min. at r.t. Fluorescent polarization was determined using FITC excitation and polarized emission filters on a Perkin Elmer Envision. Assay cut-off (positive/negative criteria): Actives defined by CRC class, <25 µM; Efficacy <60% inhibition. The total fluorescent intensity from S and P channels will be used to flag fluorescent compounds.

Activity change, negative = inhibition, inactive:
COc1cc(OC)c(NC(=O)c2cnc(N3CCCC3)nc2C)cc1Cl -0.674%, COc1ccc(CCN2C(=O)c3oc4cc(C)cc(C)c4c(=O)c3C2c2ccccc2F)cc1OC (stereo not given) -1.25%, CC(=O)Nc1ccc(NC(=O)C2CCCN(S(=O)(=O)c3ccc4c(c3)CCCC(=O)N4)C2)cc1 (stereo not given) -4.99%, O=C(NCCC1=CCCCC1)c1ccc2c(c1)N(Cc1ccccc1F)C(=O)c1ccccc1S2(=O)=O -0.0457%, COc1ccc(CNC(=O)CS(=O)Cc2nc(-c3cccc(C)c3)oc2C)cc1 (stereo not given) 0.25%, CCCCn1c(=O)c2oc3ccccc3c2n(CC(=O)Nc2ccccc2OC)c1=O 3.66%, COc1ccc(CCNC(=O)CN2C(=O)COc3ccc(S(=O)(=O)N4CCCC4)cc32)cc1OC -6.56%, CCN1CCN(C(c2ccc(C)cc2)c2c(O)cc(C)n(Cc3ccco3)c2=O)CC1 (stereo not given) -3.55%, O=C(c1cc(-c2ccc(F)cc2)on1)N1CCN(c2ccc(F)cc2)CC1 -0.644%, Cc1ccc(CCNC(=O)c2ccc3c(c2)N(Cc2cc(C)ccc2C)C(=O)c2ccccc2S3=O)cc1 (stereo not given) 1.61%, Cc1ccc(-n2nc(C)c3c(C)cc(=O)n(CC(=O)Nc4ccc(C(C)C)cc4)c32)cc1 -0.986%, Cc1c(Cl)cccc1-c1ccc(CNCCCSc2nnnn2C)o1 0.191%, Cc1cccc(CNS(=O)(=O)c2ccc(-c3cnc(C4CC4)o3)cc2)c1 -0.156%, CC(=O)N1c2ccc(S(=O)(=O)N3CCCCCC3)cc2CC1C(=O)NCc1ccccc1C (stereo not given) 1.47%, O=C(OCc1cc(=O)n2nc(C3CC3)sc2n1)c1ccccc1Cl 0.428%, O=C(Nc1ccc(Oc2ccccc2)cc1)C1CCN(S(=O)(=O)c2ccc(Cl)cc2)CC1 -2.62%, COc1ccccc1CNc1nccn(-c2ccc(F)cc2)c1=O 1.54%, O=C(Nc1cc(Cl)cc(Cl)c1)c1ccc2c(c1)N(Cc1cccc(Cl)c1)C(=O)c1ccccc1S2=O (stereo not given) 0.631%, O=C(COCc1cc(-c2ccc3c(c2)OCO3)on1)N1CCN(c2cccc(Cl)c2)CC1 1.37%, COc1cccc(N2CCN(C(=O)CCCCCn3c(=O)[nH]c4ccccc4c3=O)CC2)c1 -2.04%, CCc1cccc(C)c1NS(=O)(=O)c1ccc(-c2cc(C)no2)s1 0.67%, COc1ccc(-n2ccnc(NCCc3ccc(Cl)cc3)c2=O)cc1OC -3.87%, Cc1csc2nc(COC(=O)c3ccccc3NC(=O)c3ccccc3Cl)cc(=O)n12 -4.86%, COc1cccc2c1cc1c(=O)n(CC(=O)N3CCN(c4ccccc4)CC3)nc(C)n12 0.0884%, Cn1c(=O)c2c(ncn2CC(=O)Nc2cccc(C(F)(F)F)c2)n(C)c1=O -3.44%, CCCCCCn1nnc2sc(-c3ccccc3)cc2c1=O 1.81%, Cc1ccc(NC(=O)c2ccc3[nH]c(C)cc(=O)c3c2)c(C)c1 -2.8%, O=C(CN1C(=O)COc2ccc(S(=O)(=O)N3CCCCCC3)cc21)N1CCN(c2cccc(C(F)(F)F)c2)CC1 -1.98%, CSc1cccc(NC(=O)CN2C(=O)CCc3cc(S(=O)(=O)N4CCCCC4)ccc32)c1 -4%, COc1ccccc1-c1ccnc2[nH]n(-c3ccccc3)c(=O)c12 -10.8%, Cc1ccc(NC(=O)CSc2nnc3[nH]c(=O)cc(C)n23)cc1Cl -1.4%, Cc1ccccc1-c1nc2cc(NC(=O)c3cccc(OCCC(C)C)c3)ccc2o1 5.77%, CCC(C(=O)Nc1cccc(Cl)c1C)n1nc(-c2ccc(C)cc2)ccc1=O (stereo not given) -0.32%, COc1ccc(OCc2ccc(-c3nc(C#N)c(N4CCN(c5ccccc5)CC4)o3)o2)cc1 -0.55%, O=C(CCS(=O)(=O)c1cc(Br)cc2c1N(C(=O)C1CC1)CC2)Nc1ccc(C(F)(F)F)cc1 0.0494%, COc1cccc(C(=O)NCC(=O)OCc2cc(=O)n3ccsc3n2)c1 1.45%, COc1ccc(-c2cc(-c3ccccc3)nc3c2COc2ccc(Cl)cc2-3)cc1 -2.13%, Cc1cc(C)c(NC(=O)CN2C(=O)c3cccnc3Oc3ccc(Cl)cc32)c(C)c1 0.363%, Cc1cccc(NC(=O)N2CCN(C)c3ncccc32)c1C -11.3%, CCCN1C(=O)C(O)(CC(=O)c2ccc(CC)cc2)c2cc(Br)ccc21 (stereo not given) -0.282%, CCOC(=O)c1ccc(NC(=O)CCS(=O)(=O)c2ccc3c(c2)oc(=O)n3C)cc1 4.41%, CCc1cc2c(-c3ccccc3)cc(=O)oc2c2c1OCN(Cc1ccc(C)cc1)C2 -3.39%, O=C(c1ccco1)n1nc(-c2ccc(Cl)cc2)nc1NCc1ccccc1 -4.62%, CC(C)Cn1c(=O)c2ccccc2n2c(-c3cccc(Cl)c3)nnc12 2.06%, COc1ccc(NC(=O)Cn2cc(C(=O)c3ccncc3)c(=O)c3cc(C)ccc32)cc1Cl -2.08%, O=C(CSc1nc2ccccc2nc1Cc1ccccc1)N1CCCCC1 -0.453%, CCSc1ncc(Cl)c(C(=O)Nc2c(C(=O)c3ccccc3)oc3ccccc23)n1 0.154%, Cc1cc(Nc2cccc(C(F)(F)F)c2)nc2ccc(NC(=O)c3ccc(=O)[nH]c3)cc12 1.63%, Cc1ccc(C)c(N2CCN(S(=O)(=O)c3ccc4c(c3)C(C(C)C)C(=O)N4)CC2)c1 (stereo not given) -7.65%, CC(C)(C)c1ccc(C(=O)Nc2ccc3c(c2)CCCN3C(=O)c2cccs2)cc1 -7.67%, O=C(NC1CC(=O)N(c2ccc(Cl)cc2)C1)C1CCCC1 (stereo not given) 1.05%, Cc1ccc(NC2=C(c3ccc(C(F)(F)F)cc3)C(=O)c3ccccc32)cc1F -2.86%, CCCn1c(NCc2ccccc2F)nc2ccccc21 -0.519%, CCc1cc2c(cc3c(=O)n(CC(=O)N4CCN(c5cc(Cl)ccc5C)CC4)ncn32)s1 -5.09%, Cc1ccc2oc(=O)c3cnn(CC(=O)N4CCN(c5cccc(Cl)c5)CC4)c3c2c1 0.242%, COc1ccccc1N1CCN(C(=O)C2CCN(S(=O)(=O)c3c(C)noc3/C=C/c3ccc(C)cc3)CC2)CC1 0.416%, CCn1c(C)c(C)c2cc(C(=O)NCCc3cc(OC)ccc3OC)ccc21 0.404%, Cc1oc2ccc(O)c(CN3CCCCC3)c2c1C(=O)Nc1cccc(C(F)(F)F)c1 -2.89%, CC1CCCN(Cc2c(O)ccc3c(=O)c(Oc4ccc(C(C)(C)C)cc4)c(C(F)(F)F)oc23)C1 (stereo not given) -0.105%, CCc1ccc(NC(=O)c2cnc3c(-c4ccccc4)c(C)nn3c2C)cc1 -1.8%
